Hits are enriched below; roughly 2.4% of the tested compounds scored in any of these assays.
D2 ag-1: human D2 receptor agonism in beta-arrestin assay. activation, % (test concentration not listed). P14416. AID 624465. hit rate 0.084% among 360,000. DiscoveRx PathHunter D2 beta-arrestin, luminescence, 90 min; 100% = 57 uM dopamine signal; in the data active = activation above about 40%
Target sequence (P14416 whole entry, looked up): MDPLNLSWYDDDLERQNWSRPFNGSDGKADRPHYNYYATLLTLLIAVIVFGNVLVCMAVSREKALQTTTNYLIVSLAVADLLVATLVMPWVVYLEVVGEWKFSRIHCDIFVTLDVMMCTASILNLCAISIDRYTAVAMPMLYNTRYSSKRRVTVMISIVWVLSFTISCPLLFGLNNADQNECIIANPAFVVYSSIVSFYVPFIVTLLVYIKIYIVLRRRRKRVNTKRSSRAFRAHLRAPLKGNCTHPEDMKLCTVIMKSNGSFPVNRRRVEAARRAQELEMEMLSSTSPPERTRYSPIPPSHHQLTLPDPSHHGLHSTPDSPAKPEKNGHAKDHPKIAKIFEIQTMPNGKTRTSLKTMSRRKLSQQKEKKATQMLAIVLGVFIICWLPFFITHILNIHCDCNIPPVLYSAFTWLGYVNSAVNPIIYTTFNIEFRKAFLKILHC
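Agonist mode: compounds alone added to overnight-plated D2 PathHunter cells for 90 min at 37 C, with 57 uM final dopamine (EC100) defining full response. Beta-arrestin recruitment detected by chemiluminescent reagent, read after 1 h at ambient temperature.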
D2 PAM-1: D2 dopamine receptor (human) potentiation; P14416; HEK293 T-REx D2, calcium flux, EC20 dopamine potentiation; potentiation, % at 10 µM; hit rate 0.34% among 340,000;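 active = potentiation over 3 SD above the plate norm, cut at about 30% in these data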; also: 0% is about no effect
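Potentiation of an EC20 dopamine calcium response measured kinetically over 180 s, after a preceding 180 s compound-only read flagging agonists. Cells: inducible Hek293 Trex D2 line, 4000/well, cultured overnight at 30 C before dye loading.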
D2 ag-2: agonists of human D2 dopamine receptor | HEK293 T-REx D2 cells, calcium flux agonist mode | P14416 | AID 485358 | hit rate 0.53% among 340,000 | activation, % at 2 µM;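 active = activation over 3 SD above normal in the single-dose calcium agonist read, cut at about 30% in these data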; also: 0% is about no effect
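In this primary screen, compounds producing a positive calcium signal within 180 s of addition to tetracycline-induced, force-coupled HEK293 Trex D2 cells are flagged; cells are dye-loaded with a no-wash calcium kit beforehand.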
D2 antagonist: antagonists of human D2 dopamine receptor. P14416. hit rate 2% among 340,000. inhibition, % at 10 µM. HEK293 TREx D2 cells, calcium flux, dopamine EC80; in the data active = inhibition above about 30%; inactive = below that, where a call was filed; also: 0% is about no effect
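Dopamine at EC80 is the agonist stimulus; test compounds precede it by 180 s. Calcium flux read kinetically in a force-coupled, inducible HEK293 T-REx D2 cell line.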
D2 PAM-2: positive allosteric modulators of human D2 dopamine receptor; hit rate 0.23% among 360,000; potentiation, % (test concentration not listed); DiscoveRx D2 beta-arrestin cells, luminescence, 90 min; 100% = 57 uM dopamine signal; P14416; in the data active = potentiation above about 50%
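D2 cells co-treated with compound plus 50 nM dopamine (EC20) for 90 min at 37 deg C to detect potentiation. Beta-arrestin recruitment was read as enzyme-fragment luminescence after 1 h at ambient temperature. Full response was set by 57 uM dopamine.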
* marks the source's active call; other numbers are inactive results; u = inconclusive; x = no result given.

SMILES	D2 ag-1	D2 PAM-1	D2 ag-2	D2 antagonist	D2 PAM-2
O=C(NN1CCOCC1)c1ccccc1Br	-2	33*	1	11	-2
O=C(CN(CCCN1CCOCC1)C(=O)Cn1nnc(-c2ccc(F)cc2)n1)NC1CCCCC1	-4	-10	1	1	-14
CN1CCN(S(=O)(=O)c2ccc(Oc3ccc(F)cc3Br)nc2)CC1	-1	10	2	5	-1
CCOC(=O)N1CCN(C(=O)c2ccc(OC)c(OC)c2)CC1	-3	-4	-1	-13	-12
CC(C)N1CC(COc2ccc(Br)cc2)OC1=O (centres undefined)	2	2	0	41*	-4
O=C(NCCc1ccc(Cl)cc1)C1CCN(c2cnccn2)CC1	1	-3	-1	0	2
COc1ccc(-c2cc3ccccc3n2CC(O)Cn2nc(C)cc2C)cc1 (centres undefined)	-5	8	1	-13	-12
CN1CCN(C2=Nc3ccccc3Oc3ccc(Cl)cc32)CC1	-6	-31	-1	91*	-36
CCOC(=O)c1ccc(NC(=O)CSc2cc(-c3ccccc3)nc(C)n2)cc1	x	7	4	x	x
CCCOc1cccc(C(=O)NCCNC(=O)c2ccco2)c1	-5	11	-1	57*	1
O=C(CSc1ncc(-c2ccccc2)n1C1CCCC1)N1CCc2ccccc21	-2	-31	0	31*	-22
COc1ccccc1OCCNC(=O)C1CCN(C(C)=O)CC1	0	31*	2	5	-6
CCNc1nc(OC)nc(Oc2ccc(=O)n(-c3ccccc3)n2)n1	-1	38*	1	-6	-7
Cc1ccc(NC(=O)C2CCN(c3cc(C)nc4c(-c5ccc(Cl)cc5)c(C)nn34)CC2)c(C)c1	x	-6	0	x	x
N#Cc1cccc(N=Cc2c(O)ccc3ccccc23)c1	5	8	0	-8	u
O=C(Nc1ccon1)Nc1ccc(F)cc1F	-2	-3	0	31*	-1
CCCOc1ccc(C2=NC(c3ccc(F)cc3)=Nc3ccc(OC)cc3N2)cc1	x	6	-1	x	x
COc1cc(C(=O)O/N=C(\N)c2cccc([N+](=O)[O-])c2)cc(OC)c1OC	u	15	0	2	55*
O=C(Nc1ccccc1)c1ccc(NCCN2C(=O)CCC2=O)c([N+](=O)[O-])c1	-5	3	0	59*	-11
Cc1cccc(C)c1NC(=O)CN1C(=O)N(C)Cc2ccccc21	0	-2	0	45*	-2
CC(C)N(C(=O)Cn1cc(S(=O)(=O)Cc2ccc(C(F)(F)F)cc2)c2ccccc21)C(C)C	x	0	-1	x	x
CC(C)c1cc(C(=O)NC(C)c2ccccc2)no1 (centres undefined)	x	3	-1	x	x
O=c1c([N+](=O)[O-])c(NCCN2CCCCCC2)c2ccccc2n1-c1ccccc1	2	-20	0	49*	-4
COc1cccc(CNC(=O)Cc2ccc(NC(=O)N3CCSc4ncccc43)cc2)c1OC	x	-2	1	x	x
CC1=C(CC(=O)c2ccc(Cl)cc2)C(=O)c2ccccc2C1=O	9	x	x	x	55*
SMILES	D2 ag-1	D2 PAM-1	D2 ag-2	D2 antagonist	D2 PAM-2
COc1ccc(NC(=O)c2cnc(SC)nc2C)c(OC)c1	-1	19	1	38*	0
Cc1oc2c(CN3CCC(C)CC3)c(O)ccc2c(=O)c1-c1ccccc1	-4	-4	-1	44*	-11
N#Cc1c(-c2ccccc2)nc(SCc2cccc(Cl)c2)[nH]c1=O	2	0	-1	30*	1
COc1ccc(C(=O)Nc2nnc(C)s2)cc1S(=O)(=O)N1CCOCC1	-1	6	0	17	-1
Cc1cc2oc(=O)cc(CN3CCN(S(=O)(=O)/C=C/c4ccccc4)CC3)c2cc1C	0	-17	36*	-4	-9
Cc1ccc(C(=O)Nc2c(C(=O)N3CCOCC3)cnn2-c2ccccc2)cc1	-3	33*	-1	-31	-8
COC(=O)c1cc2c(=O)c3ccccc3oc2nc1C	-2	12	0	0	-6
Cc1cc(NC(=O)CSc2ccccc2)no1	-2	6	-1	2	-22
CSc1cccc(NC(=O)/C=C/c2ccccc2)c1	-2	-25	1	39*	-23
COc1ccc(CN2CCN(Cc3ccc(C)cc3)C(CCO)C2)cc1OC (centres undefined)	-1	12	0	14	-22
O=C(O)/C=C/C(=O)NCCc1ccc(Cl)cc1	-2	-7	8	14	-8
Cc1ccc(Cl)cc1N1CCN(S(=O)(=O)c2c(C(=O)N3CCOCC3)c(C)n(C)c2C)CC1	2	15	0	38*	-13
Cc1cc(NC(=O)C2C3C(=O)N(CC4CCCO4)C(C(=O)NCc4ccccc4)C34C=CC2(C)O4)no1 (centres undefined)	-2	6	1	33*	-5
CCOc1ccccc1NC(=O)N(Cc1ccc(F)cc1)C1CCN(CC)CC1	x	-11	1	x	x
O=C(/C=C/c1cccc(Br)c1)NC1CCN(Cc2ccccc2)CC1	-2	-25	1	72*	-24
O=C(NCc1ccc(Cl)cc1)C1CCN(S(=O)(=O)Cc2ccccc2)CC1	x	5	1	x	x
COc1ccc(OC)c(C2C3CN(C(C)C)CC=C3C(C#N)=C(N)C2(C#N)C#N)c1 (centres undefined)	-6	-15	4	-7	-49
COc1cccc(CNC(=O)c2c(C)nn(-c3cccc(C)c3)c2-n2cccc2)c1	x	x	0	x	x
CC(=O)c1cc(-c2ccccc2)n(CCC(=O)Nc2ccc(C(C)C)cc2)c1C	x	24	7	x	x
O=C(Nc1cccc(F)c1)Nc1ccccn1	-4	-23	0	87*	-10
O=C(Nc1ccc(N2CCOCC2)cc1)c1ccc(Br)o1	1	5	0	71*	-2
CCN1CCN(C(=O)c2cc3c(s2)-c2ccccc2S(=O)(=O)C3)CC1	-4	-9	0	45*	3
O=C(CS(=O)(=O)c1cccc2nsnc12)NCc1ccc(Cl)cc1	x	3	-1	x	x
Cc1cccc(N2CCN(c3nc4ccc(C)cc4n4cnnc34)CC2C)c1 (centres undefined)	x	-21	0	x	x
Cc1nc(N2CCOCC2)[nH]c(=O)c1C(O)C(Cl)(Cl)Cl (centres undefined)	-4	-4	1	48*	-8
O=C1N/C(=N\S(=O)(=O)Cc2ccccc2)S/C1=C/c1cc([N+](=O)[O-])ccc1O	-9	2	59*	31*	-14

Screens from PubChem.
